Drawing on PubChem BioAssay (EPA / NIEHS), this text covers outcome and AC50 for 4 compounds.

Test [1] in a line: ATG_PPRE_CIS: Attagene CIS-FACTORIAL HepG2 Assay for human Peroxisome Proliferator-activated Response Element (PPRE) (AID 2282958). Particulars: HepG2 PPRE cis-element reporter, Attagene transcription factor profiling; actives raise or lower the signal. In outline:
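HepG2, transient MRTU transfection (cis promoter elements, endogenous TFs). 24 h dosing. RNA → oligo(dT) RT → PCR → 6-FAM primer extension → HpaI digest → CE. Bidirectional fit vs DMSO.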

A short description of test [2]: ATG_RORE_CIS: Attagene CIS-FACTORIAL HepG2 Assay for human RAR-related Orphan Receptor Element (RORE) (AID 2282959). Conditions: HepG2 Attagene cis-factorial RORE reporter, mRNA; actives raise or lower the signal. An outline of the steps:
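Transient MRTU transfection of human HepG2 liver cells (FuGene 6); 24 h compound exposure; TriZol RNA, oligo(dT) RT, PCR, FAM labeling, HpaI cut, CE fragment analysis. DMSO = negative control/baseline.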

The nature of test [3]: ATG_Sox_CIS: Attagene CIS-FACTORIAL HepG2 Assay for human SRY-box transcription factor (SOX) (AID 2282960). Conditions: HepG2 Attagene cis-factorial SOX reporter, mRNA; actives raise or lower the signal. An outline of the steps: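 Endogenous factor activity in human liver HepG2 cells carrying transfected cis-regulated reporter units. RNA taken 24 h post-dose, reverse-transcribed, PCR-amplified and sized by capillary electrophoresis. Gain or loss of signal fitted relative to DMSO.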

Test [4] addresses Transcription factor Sp1 (Homo sapiens) (UniProt P08047). Put plainly: ATG_Sp1_CIS: Attagene CIS-FACTORIAL HepG2 Assay for human Specificity Protein 1 (Sp1) (AID 2282961). Particulars: HepG2 Sp1 cis-reporter transcription, actives raise or lower the signal. In outline:
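Transient MRTU-transfected HepG2, 24 h compound exposure. Total RNA → oligo(dT) RT → PCR of reporter → 6-FAM primer extension → HpaI digest → CE. Endpoint fitted both directions vs DMSO.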

Test [5] in a line: ATG_SREBP_CIS: Attagene CIS-FACTORIAL HepG2 Assay for human Sterol Regulatory Element Binding (SREBP) (AID 2282962). Conditions: HepG2 Attagene cis-factorial SREBP reporter, mRNA; actives raise or lower the signal. An outline of the steps: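 Transfected HepG2 (cis-regulated reporter library, endogenous TFs) → compound 24 h → total RNA → oligo(dT) RT → reporter-specific PCR → FAM primer extension, HpaI cut → CE fluorescence. Fit bidirectional vs DMSO.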

In test [6] the target is Signal transducer and activator of transcription 3 (Homo sapiens) (UniProt P40763). Kind of test: ATG_STAT3_CIS: Attagene CIS-FACTORIAL HepG2 Assay for human Signal Transducer and Activator of Transcription 3 (STAT3) (AID 2282963). Particulars: HepG2, Attagene cis-factorial STAT3 reporter transcription; actives raise or lower the signal. An outline of the steps: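 After a 24 h compound incubation, total RNA from MRTU-transfected HepG2 cells was converted to cDNA and reporter sequences PCR-amplified, labelled and profiled by capillary electrophoresis. Gain and loss of signal were referenced to DMSO.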
Chain of Signal transducer and activator of transcription 3 (Homo sapiens) (P40763 whole entry, looked up): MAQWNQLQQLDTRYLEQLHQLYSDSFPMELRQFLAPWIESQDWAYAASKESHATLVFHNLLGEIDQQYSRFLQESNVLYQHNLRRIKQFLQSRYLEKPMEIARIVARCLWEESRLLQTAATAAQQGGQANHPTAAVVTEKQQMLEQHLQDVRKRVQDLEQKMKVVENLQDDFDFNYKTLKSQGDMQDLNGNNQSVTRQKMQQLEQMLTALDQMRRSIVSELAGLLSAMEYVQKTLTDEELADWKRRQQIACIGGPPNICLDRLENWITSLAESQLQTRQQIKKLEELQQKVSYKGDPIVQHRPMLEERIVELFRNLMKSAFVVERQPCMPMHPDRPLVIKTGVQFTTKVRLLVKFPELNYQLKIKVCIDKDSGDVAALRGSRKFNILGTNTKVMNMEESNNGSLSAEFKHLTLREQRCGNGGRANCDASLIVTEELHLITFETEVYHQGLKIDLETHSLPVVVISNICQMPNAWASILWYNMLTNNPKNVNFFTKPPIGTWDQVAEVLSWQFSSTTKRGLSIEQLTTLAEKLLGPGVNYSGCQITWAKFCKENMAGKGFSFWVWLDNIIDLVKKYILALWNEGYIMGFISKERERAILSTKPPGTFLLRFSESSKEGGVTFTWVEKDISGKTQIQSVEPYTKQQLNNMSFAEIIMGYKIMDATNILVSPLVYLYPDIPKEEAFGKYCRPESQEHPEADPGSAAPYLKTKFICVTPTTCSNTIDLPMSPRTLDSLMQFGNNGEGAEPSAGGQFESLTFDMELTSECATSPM

Test [7] is described as follows: ATG_TCF_b_cat_CIS: Attagene CIS-FACTORIAL HepG2 Assay for human T-Cell-Factor with beta-catenin (TCF/b-cat) (AID 2282965). Particulars: HepG2 TCF/beta-catenin cis-reporter transcription, actives raise or lower the signal. In outline: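 Endogenous transcription factor activity is captured through cis-promoter reporter constructs transiently introduced into human HepG2 liver cells. Induced reporter mRNA is measured after 24 h and fitted bidirectionally relative to DMSO.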

The nature of test [8]: ATG_TAL_CIS: Attagene CIS-FACTORIAL HepG2 Assay for human TAL Basal Promoter (AID 2282966).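 Note: background control endpoint measuring basal TAL promoter reporter mRNA not a specific factor.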 Particulars: HepG2 Attagene cis-factorial TAL promoter reporter; actives raise or lower the signal. In outline:
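HepG2 cells transiently transfected with multiplexed cis-promoter reporter units, dosed 24 h. Reporter mRNA quantified by RT-PCR, 6-FAM labelling, HpaI digestion and capillary electrophoresis; TAL basal promoter serves as background control, fitted bidirectionally versus DMSO.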

Test [9] can be described thus: ATG_TGFb_CIS: Attagene CIS-FACTORIAL HepG2 Assay for human Transforming Growth Factor (TGF) (AID 2282967). Particulars: HepG2 Attagene CIS TGFb reporter, mRNA transcription; actives raise or lower the signal. In outline: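 Transcript-level reporter readout: HepG2 transfectants, 24 h exposure, RNA to cDNA, reporter-specific PCR, fluorescent primer extension, capillary sizing against ROX standards. Gain- or loss-of-signal relative to DMSO.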

Test [10] can be described thus: ATG_VDRE_CIS: Attagene CIS-FACTORIAL HepG2 Assay for human Vitamin D Receptor Element (VDRE) (AID 2282968). Conditions: HepG2 VDRE cis-reporter transcription, actives raise or lower the signal. An outline of the steps: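 In transiently transfected HepG2 liver cells, gain or loss of reporter mRNA after 24 h exposure is scored relative to DMSO, using fluorescence detection by capillary electrophoresis of RT-PCR products.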

The target in test [11] is Nuclear receptor subfamily 1 group I member 3 (Homo sapiens) (UniProt Q14994). Put plainly: ATG_CAR_TRANS: Attagene TRANS-FACTORIAL HepG2 Assay for human Constitutive Androstane Receptor (CAR) (AID 2282969; active = hit-call score of the fitted dose curve at least 0.9, where 1 is the maximum;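 note: activators raise reporter mRNA above DMSO so AC50 marks induction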). Conditions: HepG2 Attagene TRANS-FACTORIAL CAR reporter. An outline of the steps:
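Readout is reporter mRNA induction, quantified by fluorescent primer extension and capillary electrophoresis after RT-PCR. Cells were HepG2 transiently carrying chimeric NR-Gal4 constructs with GAL4-UAS reporters, treated for 24 h; activity scored upward from DMSO.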

Test [12] addresses Estrogen receptor (Homo sapiens) (UniProt P03372). Put plainly: ATG_ERa_TRANS: Attagene TRANS-FACTORIAL HepG2 Assay for human Estrogen Receptor alpha (ERa) (AID 2282970; active = hit-call score of the fitted dose curve at least 0.9, where 1 is the maximum). Particulars: HepG2 Attagene TRANS ERa GAL4 reporter, mRNA. In outline:
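HepG2 cells transiently transfected with multiplexed GAL4-UAS reporter units read out chimeric NR-Gal4 activity. After 24 h compound exposure, reporter mRNA was quantified by RT-PCR, 6-FAM labeling, HpaI digestion and capillary electrophoresis, relative to DMSO.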

For test [13], the target named is Steroid hormone receptor ERR1 (Homo sapiens) (UniProt P11474). Put plainly: ATG_ERRa_TRANS: Attagene TRANS-FACTORIAL HepG2 Assay for human Estrogen-Related Receptor alpha (ERRa) (AID 2282971; active = hit-call score of the fitted dose curve at least 0.9, where 1 is the maximum). Conditions: HepG2 Attagene TRANS reporter, ERRa transactivation. In outline:
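HepG2 cells transiently transfected with GAL4-UAS reporter units and chimeric NR-Gal4 constructs; after 24 hour compound incubation, reporter mRNA quantified by RT-PCR, fluorescent labelling and capillary electrophoresis, gain of signal versus DMSO.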

The target in test [14] is X-box-binding protein 1 (Homo sapiens) (UniProt P17861). Put plainly: ATG_Xbp1_CIS: Attagene CIS-FACTORIAL HepG2 Assay for human X-box Binding Protein 1 (XBP1) (AID 2282972). Particulars: HepG2 XBP1 cis-element reporter, Attagene multiplex; actives raise or lower the signal. An outline of the steps:
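HepG2, transient MRTU transfection (cis-promoter driven), 24 h compound exposure. Total RNA → oligo(dT) RT → PCR → 6-FAM labeling → HpaI cut → CE. Bidirectional fit vs DMSO.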

The nature of test [15]: ATG_M_19_TRANS: Attagene TRANS-FACTORIAL HepG2 Assay for M19 Transcription Factor (Internal Marker) (AID 2282974; active = hit-call score of the fitted dose curve at least 0.9, where 1 is the maximum). Particulars: HepG2 Attagene TRANS-FACTORIAL M19 internal marker reporter. An outline of the steps: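 Fluorescence of 6-FAM-labelled reporter cDNA fragments, separated by capillary electrophoresis, served as the readout. These derived from HepG2 cells carrying transfected GAL4-UAS reporter units after 24 h dosing, with DMSO as negative control.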

Test [16] is described as follows: ATG_GAL4_TRANS: Attagene TRANS-FACTORIAL HepG2 Assay for GAL4 (Internal Marker) (AID 2282976; active = hit-call score of the fitted dose curve at least 0.9, where 1 is the maximum). Conditions: HepG2 Attagene TRANS GAL4 internal marker reporter. An outline of the steps: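 Background-control readout: GAL4-UAS reporter transcript in transiently transfected HepG2 cells after 24 h compound exposure. Measured by RT-PCR, 6-FAM primer extension, HpaI digest and capillary electrophoresis; gain-of-signal fit versus DMSO.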

Test [17] has as its target Bile acid receptor (Homo sapiens) (UniProt Q96RI1). Kind of test: ATG_FXR_TRANS: Attagene TRANS-FACTORIAL HepG2 Assay for Farnesoid X Receptor (FXR) (AID 2282979; active = hit-call score of the fitted dose curve at least 0.9, where 1 is the maximum;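 note: hits raise reporter mRNA above DMSO so AC50 marks FXR activation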). Conditions: HepG2 Attagene TRANS FXR-GAL4 reporter transcription. In outline: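 HepG2 cells were transiently transfected with GAL4-UAS reporters driven by chimeric NR-Gal4 proteins and dosed for 24 h. Reporter mRNA was quantified by RT-PCR, fluorescent labelling, HpaI digestion and capillary electrophoresis, with gain of signal scored versus DMSO.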

Test [18] is described as follows: ATG_TA_CIS: Attagene CIS-FACTORIAL HepG2 Assay for human TA Basal Promoter (AID 2282964). Particulars: HepG2 Attagene CIS-factorial TA basal promoter reporter; actives raise or lower the signal. In outline: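 Multiplexed mRNA reporter assay, HepG2, 24 h. Reporter cDNA amplified, 6-FAM primer-extended, HpaI-cut, CE-sized; DMSO = negative control and baseline.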

Structures are written as SMILES. Records with an inconclusive call do not appear. The source made the active and inactive calls. Rule for the calls, unless noted: active = hit-call score of the fitted dose curve at least 0.9, where 1 is the maximum; inactive = score below 0.9.

The term AC50 denotes the concentration at which the activity in the assay is half-maximal.

Chain of X-box-binding protein 1 (Homo sapiens) (P17861 whole entry, looked up): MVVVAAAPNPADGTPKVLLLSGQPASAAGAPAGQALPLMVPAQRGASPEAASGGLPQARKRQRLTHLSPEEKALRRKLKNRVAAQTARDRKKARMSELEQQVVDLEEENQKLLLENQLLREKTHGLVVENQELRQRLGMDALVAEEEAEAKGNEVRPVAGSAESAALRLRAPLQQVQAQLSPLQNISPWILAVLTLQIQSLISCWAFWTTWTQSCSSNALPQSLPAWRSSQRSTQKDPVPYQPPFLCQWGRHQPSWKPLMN
Chain of Estrogen receptor (Homo sapiens) (P03372 whole entry, looked up, the tested form may be a part): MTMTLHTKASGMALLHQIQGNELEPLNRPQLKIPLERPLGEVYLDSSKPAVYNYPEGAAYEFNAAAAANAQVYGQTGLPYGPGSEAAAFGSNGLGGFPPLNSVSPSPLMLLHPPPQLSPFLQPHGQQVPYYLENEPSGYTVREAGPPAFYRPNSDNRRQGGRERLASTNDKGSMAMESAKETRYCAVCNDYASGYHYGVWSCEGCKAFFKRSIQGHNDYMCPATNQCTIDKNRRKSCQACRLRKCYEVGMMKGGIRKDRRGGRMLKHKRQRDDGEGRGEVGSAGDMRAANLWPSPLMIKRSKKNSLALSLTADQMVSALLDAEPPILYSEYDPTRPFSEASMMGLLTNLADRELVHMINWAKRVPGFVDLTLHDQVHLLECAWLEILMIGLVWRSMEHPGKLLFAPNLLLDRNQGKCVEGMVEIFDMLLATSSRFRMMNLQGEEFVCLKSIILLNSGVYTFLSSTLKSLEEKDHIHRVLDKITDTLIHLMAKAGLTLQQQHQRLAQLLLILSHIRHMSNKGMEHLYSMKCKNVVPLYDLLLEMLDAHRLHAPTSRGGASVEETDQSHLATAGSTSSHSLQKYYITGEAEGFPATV
Chain of Transcription factor Sp1 (Homo sapiens) (P08047 whole entry, looked up): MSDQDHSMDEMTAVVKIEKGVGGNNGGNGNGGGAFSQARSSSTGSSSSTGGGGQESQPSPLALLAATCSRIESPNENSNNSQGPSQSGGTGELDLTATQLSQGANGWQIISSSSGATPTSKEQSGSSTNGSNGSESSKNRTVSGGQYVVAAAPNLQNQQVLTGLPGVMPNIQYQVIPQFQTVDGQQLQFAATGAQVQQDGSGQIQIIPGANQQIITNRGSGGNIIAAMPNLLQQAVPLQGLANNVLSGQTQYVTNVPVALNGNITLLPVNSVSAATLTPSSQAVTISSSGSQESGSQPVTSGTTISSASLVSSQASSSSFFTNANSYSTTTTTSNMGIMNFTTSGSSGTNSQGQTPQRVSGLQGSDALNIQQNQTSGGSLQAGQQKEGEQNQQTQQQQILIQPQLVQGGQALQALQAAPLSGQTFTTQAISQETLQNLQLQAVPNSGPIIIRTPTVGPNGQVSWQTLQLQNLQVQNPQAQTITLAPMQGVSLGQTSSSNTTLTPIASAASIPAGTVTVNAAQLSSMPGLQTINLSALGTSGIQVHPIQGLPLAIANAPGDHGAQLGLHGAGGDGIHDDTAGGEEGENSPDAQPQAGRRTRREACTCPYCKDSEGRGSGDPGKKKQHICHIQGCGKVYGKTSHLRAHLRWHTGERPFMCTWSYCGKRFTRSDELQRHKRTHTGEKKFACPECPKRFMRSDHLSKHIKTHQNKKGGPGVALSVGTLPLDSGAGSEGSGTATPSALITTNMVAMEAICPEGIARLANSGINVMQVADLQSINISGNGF
Chain of Bile acid receptor (Homo sapiens) (Q96RI1 whole entry, looked up, the tested form may be a part): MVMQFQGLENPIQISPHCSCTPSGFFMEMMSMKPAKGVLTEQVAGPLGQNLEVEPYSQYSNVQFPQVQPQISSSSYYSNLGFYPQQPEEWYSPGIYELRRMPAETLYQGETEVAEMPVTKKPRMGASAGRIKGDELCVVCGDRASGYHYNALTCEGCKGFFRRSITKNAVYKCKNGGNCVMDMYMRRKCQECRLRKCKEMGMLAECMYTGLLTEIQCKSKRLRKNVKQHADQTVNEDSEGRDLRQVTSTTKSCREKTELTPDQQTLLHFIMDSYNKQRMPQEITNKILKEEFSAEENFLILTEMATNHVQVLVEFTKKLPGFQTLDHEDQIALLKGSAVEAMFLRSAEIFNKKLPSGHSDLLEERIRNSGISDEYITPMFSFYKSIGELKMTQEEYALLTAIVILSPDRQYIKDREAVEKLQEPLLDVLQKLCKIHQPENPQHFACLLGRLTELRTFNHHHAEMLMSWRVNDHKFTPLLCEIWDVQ
Chain of Nuclear receptor subfamily 1 group I member 3 (Homo sapiens) (Q14994 whole entry, looked up, the tested form may be a part): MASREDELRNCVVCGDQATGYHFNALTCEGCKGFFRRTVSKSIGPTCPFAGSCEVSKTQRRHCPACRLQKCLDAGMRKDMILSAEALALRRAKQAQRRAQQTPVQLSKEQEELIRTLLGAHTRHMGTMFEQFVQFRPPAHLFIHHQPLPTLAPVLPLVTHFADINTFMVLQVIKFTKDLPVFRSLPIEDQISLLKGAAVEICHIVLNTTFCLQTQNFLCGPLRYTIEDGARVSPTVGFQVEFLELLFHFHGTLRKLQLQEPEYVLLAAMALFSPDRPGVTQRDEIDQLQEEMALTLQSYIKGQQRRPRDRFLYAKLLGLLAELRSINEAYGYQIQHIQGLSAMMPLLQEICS
Chain of Steroid hormone receptor ERR1 (Homo sapiens) (P11474 whole entry, looked up, the tested form may be a part): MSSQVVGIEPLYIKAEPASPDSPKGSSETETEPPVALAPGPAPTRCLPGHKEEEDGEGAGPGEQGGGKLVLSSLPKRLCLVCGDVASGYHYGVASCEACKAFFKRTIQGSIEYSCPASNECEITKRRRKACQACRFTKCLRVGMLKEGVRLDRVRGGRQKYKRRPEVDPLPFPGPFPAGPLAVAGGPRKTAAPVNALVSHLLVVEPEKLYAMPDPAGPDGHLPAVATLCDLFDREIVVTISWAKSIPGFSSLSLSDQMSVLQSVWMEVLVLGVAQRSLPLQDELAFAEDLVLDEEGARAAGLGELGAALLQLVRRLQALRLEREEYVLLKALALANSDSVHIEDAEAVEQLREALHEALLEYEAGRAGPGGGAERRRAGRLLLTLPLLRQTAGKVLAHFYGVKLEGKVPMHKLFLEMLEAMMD

In the case of `CCN1CCC2(CC1)COc1cc3c(cc12)N(C(=O)c1ccc(-c2ccc(-c4nnc(C)o4)cc2C)cc1)CC3`, the compound was called inactive in [1], in test [2], in test [3], in test [4], in test [5] and in test [6]. Besides, the compound was classed as inactive in [8], in test [9], in test [10], in test [11], in [12] and in test [13]. In addition, the compound was classed as inactive in [14], in [15], in [16] and in test [17]. Further, the AC50 in test [7] is 6.25 µM (active).

For `CC(Br)C(=O)O` (stereo not given), the compound was called inactive in test [1], in test [2], in test [3], in [4], in test [5] and in test [18]. Also, the outcome in test [7], in test [9], in test [10], in test [11], in test [12] and in test [14] was inactive. The result in test [15] and in test [16] was inactive.

Turning to `Nc1ccc(Cl)cc1C(=O)c1ccccc1`, the compound was classed as inactive in test [1], in test [3], in test [4], in [5], in [8] and in [9]. Also, the outcome in test [13], in test [14], in test [15], in test [16] and in test [17] was inactive. Besides, the AC50 in [2] was 15 µM (active); in [18], 21.8 µM (active); in test [7] it was 39.6 µM (active); in test [10] it was 16.6 µM (active); in test [12], 3.63 µM (active).

As for `C[C@]12CC[C@H](O)CC1=CC[C@@H]1[C@@H]2CC[C@]2(C)C(=O)CC[C@@H]12`, the compound was classed as inactive in test [1], in test [2], in test [3], in test [4], in test [5] and in [6]. Besides, the call in test [18], in test [7], in test [9], in [10], in test [14] and in test [15] was inactive. Further, in test [16], the result was inactive.
